High-throughput results: PubChem BioAssay, Broad Institute
Wnt bcat act – activates Wnt/beta-catenin signaling in a reporter cell assay. activation, % at 9.35 µM. hit rate 1.2% among 300,000. activator, plate reader. AID 743398; in the data active = activation above about 30%, passing the limit was not always enough; inconclusive = no clear call, values can overlap the other calls;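 note: 0% = neutral control wells and 100% = positive control wells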
Statin myotox sup – protects C2C12 myotubes from simvastatin toxicity | ATP luminescence, 48 h; scaled: DMSO 0, geranylgeraniol control 100 | rescue of ATP level, % at 7.49 µM | hit rate 0.78% among 330,000;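 active = mean ATP rescue above about 67%, or every replicate alone reaching that limit, limit read from the data, passing the limit was not always enough; inconclusive = no clear call, values can overlap the other calls; inactive = mean under the limit and some replicate under it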;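 note: myotubes were challenged with 10 µM simvastatin during compound exposure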
esBAF inh – inhibitors of esBAF chromatin remodeling in mouse ES cells; hit rate 2% among 350,000; reporter increase, % at 12.5 µM; Bmi1-luciferase knock-in reporter, 24 h; 100% = twice the neutral-well signal; AID 602393; in the data active = activation above about 40%; inconclusive = no clear call, values can overlap the other calls;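 note: 0% = median of the plate's neutral control wells and 100% = double that signal; a rise in the Bmi1 reporter signal indicates esBAF inhibition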
MITF act – MITF TRPM1 promoter activation in melanoma cells; SK-MEL-5 TRPM1-promoter luciferase, 24 h; % of positive control, neutral wells = 0; activation, % at 12.5 µM; hit rate 0.75% among 300,000;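 active = mean activation of at least 80% with every replicate also reaching 80%; inconclusive = mean reaches 80% but some replicate falls short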;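 note: 0% = neutral control wells and 100% = parthenolide positive control wells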
* hit, by the source's call; ? = inconclusive; nt = no result given. An excerpt weighted towards active compounds, which were near 3% of everything screened.

SMILES | Wnt bcat act | Statin myotox sup | esBAF inh | MITF act
COc1cccc2cc(C(=O)N3CCCCC3C)c(=O)oc12 (centres undefined) | nt | -60 | -3 | -1
C[C@@H](NC(=O)C[C@H]1CC[C@H](NC(=O)C2CCC2)[C@H](CO)O1)c1ccccc1 | nt | -7 | -3 | nt
O=C(NC1=NCCS1)c1ccc(C(F)(F)F)cc1 | 7 | -6 | 53* | 87*
Cc1cccc(-c2nc(CN3CCN(Cc4cccc(F)c4)CC3)c(C)o2)c1 | 49* | 6 | 0 | 5
COC(=O)c1ccccc1NC(=O)c1noc2c1CCCC2 | nt | 13 | -4 | -3
C[C@H](CO)N1C[C@H](C)[C@@H](CN(C)Cc2ccc(Oc3ccccc3)cc2)Oc2ccc(NS(=O)(=O)c3cccs3)cc2C1=O | nt | -33 | -2 | nt
COc1ccc(NC(=O)N(C)C[C@@H]2OCCCC[C@H](C)Oc3ccc(NS(=O)(=O)c4ccc(C)cc4)cc3C(=O)N([C@H](C)CO)C[C@H]2C)cc1 | nt | nt | -6 | nt
CC(C)n1cc(/C=C2\NC(=O)N(c3cccc(Cl)c3)C2=O)c2ccccc21 | -1 | 115* | -10 | -6
Cn1c2ccccc2c(=O)c2c(=O)n(-c3ccc(F)cc3)c(-c3cccs3)nc21 | 51* | nt | nt | 12
CC1CCCCN1CCCNC(=O)c1ccc2nc(N3CCCCC3)sc2c1 (centres undefined) | 12 | 0 | 58* | nt
C[C@@H]1CN([C@@H](C)CO)C(=O)Cc2cc(NC(=O)C3CC3)ccc2O[C@H]1CN(C)Cc1ccc(C(=O)Nc2ccccc2N)cc1 | nt | 2 | -11 | nt
COc1cc(/C=C(\C#N)C(=O)Nc2cccc(C(=O)O)c2)ccc1OCc1ccc(Cl)cc1 | 34* | 22 | 7 | 33
COc1ccc2c(c1)O/C(=C\c1sccc1C)C2=O | nt | -5 | 42* | 38
COc1ccc(NC(=O)Nc2cccc3c2O[C@@H](CN(C)Cc2ccc(Cl)c(Cl)c2)[C@H](C)CN([C@@H](C)CO)C3=O)cc1 | nt | nt | -1 | nt
CC(C)c1ccc(C(=O)N/N=C/c2cccc(Cl)c2Cl)cc1 | 19 | 113* | 18 | 39
COc1cc(O)cc(/C=C/c2ccccc2)c1 | -3 | -3 | 51* | 79
C[C@H](CO)N1C[C@H](C)[C@H](CN(C)C(=O)Nc2ccc(F)cc2)Oc2c(NC(=O)C3CCCCC3)cccc2C1=O | nt | -30 | -3 | nt
COc1ccccc1/C=C/c1ccc2cccc(O)c2n1 | 27 | 1 | 67* | 5
Cc1cccc(C(=O)OCC(=O)c2ccc3c(c2)OCCO3)c1O | ? | -6 | 28 | 50
C(=C\c1ccccc1)/CSc1ccccn1 | 54* | nt | nt | 109*
COc1ccc(S(=O)(=O)Nc2ccc3c(c2)C(=O)N([C@H](C)CO)C[C@H](C)[C@H](CN(C)C(=O)CCCN(C)C)OCCCC[C@H](C)O3)cc1 | nt | 28 | -1 | nt
O=C(Nc1nc2c(F)cccc2s1)c1ccco1 | 43* | 1 | 31 | 59
COc1cccc(C#CC2=CC(=O)CC(C)(C)C2)c1 | -2 | 17 | 134* | nt
CN(C)S(=O)(=O)c1ccc(NC(=O)c2ccccn2)cc1 | 2 | -8 | 14 | ?
Cc1cc(C=O)c(C)n1-c1ccc(Cl)c(C(=O)O)c1 | -5 | nt | nt | 13
SMILES | Wnt bcat act | Statin myotox sup | esBAF inh | MITF act
CCCN1CCC(=O)N([C@H](CSc2ccc(C)cc2)CC(C)C)CC1 | 30 | -30 | 46* | 98*
C[C@@H]1CN([C@H](C)CO)C(=O)c2cc(NC(=O)Nc3cccc4ccccc34)ccc2O[C@H]1CN(C)S(=O)(=O)c1ccccc1 | nt | -29 | -2 | nt
Cn1c2ccccc2c(=O)c2ccc(NCc3ccc4c(c3)OCO4)cc21 | 6 | 1 | 44* | 20
Cc1cc(C(=O)CSc2nc3ccccc3[nH]2)c(C)n1C | 62* | nt | nt | 70
CN(c1ccc(C(=O)COC(=O)C2CC2)cc1)S(C)(=O)=O | 14 | -8 | 3 | 83*
COc1cc(NC(=O)c2noc3c2CCC3)c(OC)cc1Cl | nt | ? | 2 | -13
Cc1ccc2oc(-c3cccc(NC(=S)NC(=O)c4cccs4)c3)nc2c1 | 22 | nt | nt | 12
C[C@@H]1CN([C@H](C)CO)C(=O)c2cc(NC(=O)CCN3CCOCC3)ccc2O[C@H]1CN(C)S(=O)(=O)c1cn(C)cn1 | nt | 0 | 2 | nt
Oc1c(C(c2ccccn2)N2CCC(Cc3ccccc3)CC2)cc(Cl)c2cccnc12 (centres undefined) | 204* | nt | nt | nt
O=C(Nc1nnc(C2CCCO2)s1)c1cccs1 (centres undefined) | nt | 7 | ? | 4
CCc1ccc(NC(=O)c2n[nH]c(=O)c3ccccc23)cc1 | 29 | -4 | 60* | 107*
CCn1c(O)c(/C=C2\C=Nc3ccccc32)sc1=Nc1ccccc1 | 0 | 9 | 67* | 68
CNC(=O)Nc1ccc(C2SCCS2)cc1 | 7 | nt | nt | nt
O=C(NCc1ccccc1)Oc1cccc(Cl)c1 | 3 | 106* | 12 | -6
Cc1ccc(NC(=O)c2ccc3ccccc3n2)nc1 | 77* | -14 | 22 | 42
Cc1ccc(SCCC(=O)N2CCC(C)CC2)cc1 | ? | 2 | 59* | nt
CCOc1ccccc1C(=O)N[C@H](C(=O)Nc1nc2c(s1)CCCC2)C(C)C | -1 | nt | nt | -13
COC(=O)c1ccc2nc(C)cc(Nc3ccc(N(C)C)cc3)c2c1 | 1 | -1 | 0 | 4
COc1ccc(/C=C/c2nnc(NC(C)=O)s2)cc1 | 37* | 17 | -13 | nt
Cc1cc(C)n(-c2ccc(C(=O)OCc3ccccc3)cc2)n1 | -2 | nt | nt | 16
O=C(C[C@@H]1CC[C@@H]2[C@H](COC[C@H](O)CN2CCc2ccccc2)O1)N1CCC(Cc2ccccc2)CC1 | nt | -16 | -8 | nt
COc1ccc(NC(=O)N2CCCc3ccccc32)cc1 | 54* | 9 | 41* | 23
COC(=O)c1ccc(N2CCC(C)CC2)c(N)c1 | nt | nt | nt | 59
CCOC(=O)c1cc2ccc(OC)c(OC)c2c(=O)s1 | nt | 116* | 23 | 17
Cc1ccsc1C1NC(=O)c2c(sc3c2CCCC3)N1 (centres undefined) | nt | 20 | 50* | 52
Cc1oc(-c2cccc(F)c2)nc1CN1CCCN(C(=O)c2ccco2)CC1 | 5 | 7 | 3 | 1
Cc1ccc(C(=O)N(CN2CCCC2=O)c2ccccc2)cc1C | nt | nt | nt | -22
O=C(NCCc1ccccc1)c1ccc(-n2cnnn2)cc1 | 7 | -3 | 48* | 39
CCCC#Cc1ccc([C@@H]2[C@H](CO)N3CCCCN(CC4CCOCC4)C[C@@H]23)cc1 | nt | -1 | 3 | nt
CCCN1CCC(=O)N([C@H](CSc2ccccc2)CC(C)C)CC1 | 16 | 0 | 37 | 93*
